Reference: PubChem BioAssay AID624330 (Southern Research Specialized Biocontainment Screening …, 2012)
The campaign covered roughly 340,000 compounds. About 2,100 (0.62%) were called active.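 How the source made its calls: active means first-screen hits whose inhibition reached a set limit at any dose in the follow-up dose series; inconclusive means inhibition above the set first-screen limit but never retested; inactive means the rest.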 Not all results are given here. Results with a measured potency or affinity are listed apart.

Each molecule was assayed against Rac GTPase-activating protein 1 (Homo sapiens) (UniProt Q9H0H5) (assay: blockers of MgcRacGAP-driven Rac1 GTP hydrolysis – biochemical, ADP Hunter fluorescence, primary and confirmatory, confirmation (AID 624330;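 further: fluorescence reports GDP produced by GAP-driven GTP hydrolysis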)). Settings: MgcRacGAP-stimulated Rac1 GTP hydrolysis, at 30 µM, stronger effect = higher value, GST-tagged Rac1 F28L mutant substrate.
Chain of Rac GTPase-activating protein 1 (Homo sapiens) (Q9H0H5 whole entry, looked up): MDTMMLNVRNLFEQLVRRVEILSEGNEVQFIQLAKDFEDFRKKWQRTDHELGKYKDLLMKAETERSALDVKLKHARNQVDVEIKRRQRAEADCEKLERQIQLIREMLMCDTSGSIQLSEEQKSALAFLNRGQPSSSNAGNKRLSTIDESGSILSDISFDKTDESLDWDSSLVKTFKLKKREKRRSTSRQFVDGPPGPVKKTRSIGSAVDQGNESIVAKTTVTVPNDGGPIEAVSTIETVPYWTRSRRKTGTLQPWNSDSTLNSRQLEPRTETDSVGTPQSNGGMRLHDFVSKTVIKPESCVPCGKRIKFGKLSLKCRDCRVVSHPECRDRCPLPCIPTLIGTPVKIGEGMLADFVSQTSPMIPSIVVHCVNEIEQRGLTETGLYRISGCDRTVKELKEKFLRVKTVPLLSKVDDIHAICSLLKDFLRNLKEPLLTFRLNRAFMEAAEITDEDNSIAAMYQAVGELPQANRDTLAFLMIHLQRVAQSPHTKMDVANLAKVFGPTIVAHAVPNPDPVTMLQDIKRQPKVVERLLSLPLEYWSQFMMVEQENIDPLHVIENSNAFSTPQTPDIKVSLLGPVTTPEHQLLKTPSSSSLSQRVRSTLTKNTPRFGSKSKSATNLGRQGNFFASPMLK

inhibition, inactive:
CCN(CC)S(=O)(=O)c1cccc(C(=O)NN2Cc3ccccc3C2=N)c1 -4.56%, CCn1c(SCC(=O)Nc2cc(C)on2)nnc1-c1cccc(C)c1 7.99%, CCn1c(SCC(=O)Nc2ccc(C)cc2)nnc1-c1ccc(O)cc1 5.22%, C=CCn1c(SCC(=O)Nc2ccc3c(c2)OCO3)nnc1-c1ccccc1 6.23%, C=CCn1c(SCC(=O)NNC(=O)Nc2ccc(C)cc2)nnc1-c1ccccc1 1.01%, Cc1csc(=O)n1CCC(=O)OCC(=O)Nc1ccc(Cl)cn1 4.45%, CCOc1ccc(S(=O)(=O)N/N=C(\C)C2CCCCC2)cc1 3.81%, CCCCOc1ccc(/C=N/NC(=O)c2csc(C)c2C)cc1 16.6%, COc1cccc(-n2nnc3c(=O)n(CC(=O)N4CCC(C)CC4)cnc32)c1 11.4%, CCOc1ncccc1C(=O)OCC(=O)NCc1ccccc1 5.95%, O=C(CN1CCN(C2CCCCC2)CC1)Nc1cccc2ccccc12 15.3%, O=C(CN1CCCCC1)Nc1ccccc1-c1ccccc1 6.84%, Cc1cc(C)cc(OCC(=O)N2CCN(c3ncccn3)CC2)c1 1.56%, Cc1ccc(OCC(=O)Oc2ccc(C(C)C)cc2)cc1 15.2%, COc1ccc(CC(=O)Oc2cc(C)ccc2C)cc1 4.1%, Cc1cccc(OCC(=O)Oc2ccc(Cl)cc2)c1 14.7%, COc1ccc(N(C(=O)COc2cccc(C)c2)S(=O)(=O)c2ccc(C)cc2)cc1 7.24%, COc1ccc(OC(=O)COc2ccc(Cl)cc2)cc1 10.7%, Cc1ccc(OC(=O)COc2ccccc2C)cc1 9.41%, Cc1ccc(C(=O)C[n+]2ccc(-c3nnc4n3CCC4)cc2)cc1 -12.9%, CN(C(=O)CSc1nnc(-c2ccccc2F)n1N)C1CCCCC1 4.13%, Cc1noc(C)c1NC(=O)NCCN1CCN(Cc2ccccc2)CC1 11.3%, CCOc1ccc2[nH]c(=O)c(CN(CCN3CCCC3)C(=S)Nc3ccccc3OC)cc2c1 3.77%, C=CCc1ccccc1OCC(=O)N/N=C/c1ccc(OC(C)=O)cc1OC(C)=O -0.28%, C1=CC2=NC34CCCCC3CC3=C(CCCC3)N4C2=CC1=NC1CCCCC1 (centres undefined) 11.1%, CCOc1ccc(NC(=O)NC2CCCc3ccccc32)cc1 (centres undefined) 13.3%, COc1ccc(CNC2CCCc3ccccc32)cc1OC (centres undefined) 6.79%, CCOc1ccc2[nH]c3ncccc3c(=O)c2c1 3.15%, CCOc1ccc(N=Nc2ccc(O)c3ncccc23)cc1 5.89%, COc1cc(/C=N/NC(=O)c2cc(C)oc2C)cc(OC)c1OC -1.5%, COc1cc(/C=N/NC(=O)c2cc(C)oc2C)ccc1OCc1ccccc1 5.24%, COc1cc(/C=N/NC(=O)c2ccoc2C)cc(OC)c1O 21.6%, COc1ccc(/C=N/NC(=O)c2ccoc2C)cc1OC 6.81%, COc1ccc(/C=N/NC(=O)c2cc(C)oc2C)cc1OC 3.85%, COc1ccc(/C=N/NC(=O)c2cc(C)oc2C)cc1OCc1ccccc1 11.1%, Cc1ccc(S(=O)(=O)N2CCN(C(=O)c3ccco3)CC2)c(C)c1 6.61%, CC(=O)Nc1ccc(S(=O)(=O)N2CCCC3CCCCC32)cc1 (centres undefined) 2.55%, COCCCNC(=O)CC1C[C@H](C(=O)N2CCOCC2)[C@@]2(CCC3CCCC3)c3[nH]c4ccc(OC)cc4c3CCN2C1=O (some centres undefined) 3.79%, O=C(NC1CCN(Cc2ccc(Cl)cc2Cl)CC1)c1ccccc1 5.03%, Cn1c(C(=O)N2CCCC(Nc3ccc(F)cc3)C2)cc2ccccc21 (centres undefined) -8.53%, O=C(O)c1cccc(S(=O)(=O)Nc2ccccc2C(=O)NCCc2ccccc2)c1 4.14%, COc1cccc(CNCc2ccc3c(c2)OCO3)c1 31.8%, Fc1cccc(CNCc2ccc3c(c2)OCO3)c1 3.78%, COc1cc(CC(=O)NCc2ccc3c(c2)OCO3)cc(OC)c1OC 4.17%, COc1cc(C(=O)NCCc2ccc3c(c2)OCO3)cc(OC)c1OC -4.93%, CC1(C)CC(=O)C=C(c2cccc(OC(=O)c3ccc(-c4ccccc4)cc3)c2)C1=O 11.9%, CCOc1ccc(NC(=O)CN2CCN(c3ccc(F)cc3)CC2)cc1S(=O)(=O)N1CCCC1 10.6%, CN(CC(O)COc1ccc(S(=O)(=O)N2CCOCC2)cc1)C1CCCCC1 (centres undefined) 10.6%, O=C(CSc1nnnn1Cc1ccccc1)Nc1cccc(F)c1 8.78%, Nc1ccc(C(=O)C(=O)c2ccc(N)cc2)cc1 6.66%, N=C(N)c1ccc(N)cc1 10.7%, CC(NC(=O)COc1cccc(Br)c1)C(=O)O (centres undefined) 3.37%, CCc1sc(C(=O)Nc2ccc(N3CCOCC3)cc2)cc1C 9.93%, CN1C(=S)SC(N(O)C=C2C=CC(=O)C=C2)C1(C)C (centres undefined) 24.5%, CCOC(=O)/C(C#N)=C\C=C1C=CN(C)C=C1 10.4%, COc1ccc(C(CNC(=O)c2ccc(NS(=O)(=O)c3ccc4c(c3)OCCO4)cc2)N(C)C)cc1 (centres undefined) -0.2%, CCC(C)(c1ccc(C=O)s1)c1ccc(C=O)s1 6.23%, Cc1ccc2c(CC(=O)NNC(=O)c3ccccc3)coc2c1 6.09%, Cc1ccc2c(CC(=O)NCc3cccs3)coc2c1 3.76%, Cc1ccc2c(CC(=O)NNC(=O)c3ccccc3O)coc2c1 -8.73%, COc1ccc2c(CC(=O)NNC(=O)c3cccs3)coc2c1 5.91%, CN(C)CC1(c2ccccc2)CCCC1 -6.5%, CC1CCCCN1C(=S)Nc1ccc(OC(F)F)cc1 (centres undefined) 2.05%, O=c1[nH]c2ccccc2cc1CN(Cc1ccco1)S(=O)(=O)c1ccccc1 5.99%
